Most compounds without a hit are left out; they make up all but 12% or so of the library.
G9a inh: inhibitors of human histone lysine methyltransferase G9a; Q96KQ7; G9a H3K9 monomethylation, AlphaScreen, 2 h; Potency, µM (titrated, usually from 102 µM), hits mostly inhibitors; 350,000 compounds, 8.8% hits; AID 504332; also: nearly all actives have a fitted effect of over 75% in size
Target sequence (Q96KQ7 913-1193 limits assumed): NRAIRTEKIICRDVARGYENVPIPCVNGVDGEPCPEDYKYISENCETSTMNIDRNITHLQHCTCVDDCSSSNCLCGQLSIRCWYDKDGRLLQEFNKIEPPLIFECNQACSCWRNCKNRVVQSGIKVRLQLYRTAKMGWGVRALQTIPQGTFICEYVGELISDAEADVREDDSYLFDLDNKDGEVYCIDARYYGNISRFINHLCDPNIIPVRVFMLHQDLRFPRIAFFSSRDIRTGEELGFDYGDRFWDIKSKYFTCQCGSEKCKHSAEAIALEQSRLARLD
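Compounds were preincubated with 20 nM G9a for 15 min, after which biotinylated H3K9 peptide (500 nM) and SAM (20 uM) started a 2 h room-temperature reaction. Monomethylated product was quantified by antibody-based AlphaScreen chemiluminescence.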
JMJD2A Tudor: blocks the human JMJD2A Tudor domain; AlphaScreen JMJD2A-Tudor / H3K4me3 peptide binding; Potency, µM (titrated, usually from 114 µM), usual class: inhibitors; 390,000 compounds, 4.4% hits; also: nearly all actives have a fitted effect of over 50% in size
HP1b chromo inh: inhibitors of HP1-beta chromodomain binding to methylated histone tails. 390,000 compounds, 0.56% hits. AlphaScreen HP1-beta / biotin-H3K9me3 peptide binding. AID 540317. Potency, µM (highest dose often 114 µM), actives largely listed as inhibitors; also: nearly all actives have a fitted effect of over 70% in size
Target sequence (P83916 whole entry, looked up): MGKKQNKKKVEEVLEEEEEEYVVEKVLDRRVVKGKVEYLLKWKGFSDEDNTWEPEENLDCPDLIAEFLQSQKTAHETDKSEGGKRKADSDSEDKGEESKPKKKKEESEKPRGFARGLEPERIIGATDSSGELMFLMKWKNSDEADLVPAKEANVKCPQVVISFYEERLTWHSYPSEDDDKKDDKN
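Compound inhibition of the preformed complex between 50 nM HP1-beta and 50 nM biotinylated H3K9me3 peptide was read by AlphaScreen. Buffer was PBS pH 7.4 with 0.01% Tween-20. Incubations ran 30 min at room temperature, with 10 ug/mL donor/acceptor beads.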
BAZ2B block: blocks human BAZ2B; Q9UIF8; AlphaScreen BAZ2B-H3K14Ac peptide displacement; Potency, µM (top dose mostly 114 µM), usual class: inhibitors; 360,000 compounds, 4.4% hits; AID 504333; also: nearly all actives have a fitted effect of over 60% in size
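In this displacement format the biotinylated H3(5-23) peptide acetylated at Lys14 serves as ligand at 50 nM, with BAZ2B at 50 nM in PBS pH 7.4 containing 0.01% Tween-20. Donor and acceptor beads are 10 ug/mL final.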
L3MBTL1 inh: inhibitors of human L3MBTL1 | Q9Y468 | 230,000 compounds, 0.66% hits | Potency, µM (top dose mostly 57.1 µM), hits mostly inhibitors | AlphaScreen L3MBTL1–H3K9me1 peptide binding; also: nearly all actives have a fitted effect of over 60% in size
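Read-out is AlphaScreen signal from streptavidin donor and nickel chelate acceptor beads (10 ug/mL final each) bridging L3MBTL1 (50 nM) and biotinylated K9-monomethylated H3(1-15) peptide (75 nM), after 30 min compound exposure at room temperature.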
Sfp PPTase inh: Sfp phosphopantetheinyl transferase inhibition; AID 1490; Biochemical Sfp PPTase activity, qHTS; 310,000 compounds, 3.5% hits; Potency, µM, hits mostly inhibitors;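 also: the enzyme is Sfp with the accession as filed and its product quenches rhodamine fluorescence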
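After 15 min at room temperature with compound, 15 nM Sfp received 5 uM rhodamine-CoA plus 12.5 uM BHQ-2-ybbR (50 mM Hepes pH 7.6, 10 mM MgCl2). Rate came from the fluorescence difference over 30 min, ex 525/em 598 nm.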
A number is an active result; ! = not active in a repeat; [ ] = remark or other dose. Calls follow the shape of the dose curve; as a rule, active = well fitted curve in the direction sought with a large enough effect; inconclusive = small, poorly fitted or top-dose-only effect, or another doubt; inactive = no such curve, though single readings can be large; an effect the other way counts as inactive or inconclusive.

For O=C(O)C1CSC(c2coc3ccccc3c2=O)N1 (configuration not stated) the results were G9a inh inconclusive, JMJD2A Tudor 25µM, HP1b chromo inh inconclusive, BAZ2B block 50µM, L3MBTL1 inh inactive and Sfp PPTase inh 45µM.
O=C(CCN1C(=O)/C(=C/c2ccccc2)SC1=S)NC1CCS(=O)(=O)C1 (configuration not stated) was read as G9a inh inactive, JMJD2A Tudor inactive, HP1b chromo inh inactive, BAZ2B block inactive and Sfp PPTase inh inactive.
Screening CCc1nn2c(=O)cc(COC(=O)COc3ccc(OC)cc3)nc2s1 returned G9a inh inactive, JMJD2A Tudor inactive, HP1b chromo inh inconclusive and BAZ2B block inactive.
`O=c1c(-c2ccc(Cl)cc2)nc2cnc(N3CCNCC3)nc2n1CCc1ccccc1` gave G9a inh inactive[0.501 µM] and Sfp PPTase inh 44.7µM.
Screening Cc1cc(C)n(C(C)CC(=O)Nc2ccc(C)c(F)c2)n1 (configuration not stated) returned G9a inh inactive, JMJD2A Tudor inactive, HP1b chromo inh inactive and BAZ2B block inconclusive.
`CCn1c(=O)cc(SCC(=O)N2CCN(C3CCCCC3)CC2)c2ccccc21` gave G9a inh inactive, JMJD2A Tudor inactive, HP1b chromo inh inactive, BAZ2B block inactive, L3MBTL1 inh inactive and Sfp PPTase inh inactive.
Screening CO/N=C(\C(=O)N[C@@H]1C(=O)N2C(C(=O)O)=C(COC(N)=O)CS[C@H]12)c1ccco1 returned G9a inh inconclusive, JMJD2A Tudor 25µM, HP1b chromo inh inactive, BAZ2B block inactive, L3MBTL1 inh inconclusive and Sfp PPTase inh inactive.
`COc1ccc(C(=O)N/C(=C/c2ccco2)C(=O)N2CCCCCC2)cc1` gave G9a inh 35µM, JMJD2A Tudor inactive, HP1b chromo inh inactive, BAZ2B block inconclusive and Sfp PPTase inh 89µM.
Screening COc1ccc(CCNC(=O)Cc2c(C)c3cc4c(C(C)(C)C)coc4c(C)c3oc2=O)cc1 returned G9a inh inactive, JMJD2A Tudor inactive, HP1b chromo inh inactive and BAZ2B block inactive.
`Cc1cccc(-n2c(CNC(=O)c3ccc(S(=O)(=O)N4CCCCC4)cc3)n[nH]c2=S)c1` gave G9a inh 7.08µM, JMJD2A Tudor 35.5µM, HP1b chromo inh inactive, BAZ2B block inactive and Sfp PPTase inh inactive.
`NC1=NC(=O)/C(=C\c2ccc(O)c([N+](=O)[O-])c2)S1` gave G9a inh inconclusive, JMJD2A Tudor inactive, HP1b chromo inh inactive, BAZ2B block inactive, L3MBTL1 inh inactive and Sfp PPTase inh inactive.
`N#CC(c1ccccn1)c1ncc(C(F)(F)F)cc1Cl` (configuration not stated) gave G9a inh inactive[12.7 µM], JMJD2A Tudor inactive, HP1b chromo inh inactive, BAZ2B block inactive, L3MBTL1 inh inactive and Sfp PPTase inh inactive.
CC1CCN(c2ccc(NC(=O)C3CCCN3S(=O)(=O)c3ccc(F)cc3)cc2)CC1 (configuration not stated) was read as G9a inh 10µM, JMJD2A Tudor 39.8µM, HP1b chromo inh inconclusive, BAZ2B block 44.7µM and L3MBTL1 inh inactive.
For O=c1c(-c2ccccc2)nc2cnc(N3CCNCC3)nc2n1Cc1ccc(F)cc1 the results were G9a inh inactive[12.7 µM] and Sfp PPTase inh inactive.
`CCn1cc(C(=O)Nn2cnnc2)c(=O)c2ccc(C)nc21` gave G9a inh 50µM, JMJD2A Tudor inconclusive, HP1b chromo inh inactive, BAZ2B block inactive, L3MBTL1 inh inactive and Sfp PPTase inh inactive.
C=CCN1CCc2c(cc(O)c(O)c2Cl)C(c2ccccc2)C1 (configuration not stated) was read as G9a inh 7.1µM!, JMJD2A Tudor inconclusive, HP1b chromo inh inactive, BAZ2B block inconclusive and Sfp PPTase inh inconclusive.
O=C(CN1C(=O)c2ccccc2Sc2ncccc21)Nc1cccc(C(F)(F)F)c1 was read as G9a inh inactive, JMJD2A Tudor inactive, HP1b chromo inh inactive and BAZ2B block inactive.
Screening Cc1noc(NS(=O)(=O)c2ccc(N/C=C/C(=O)c3ccc4c(c3)OCO4)cc2)c1C returned G9a inh 79µM, JMJD2A Tudor inactive, HP1b chromo inh inactive, BAZ2B block inconclusive, L3MBTL1 inh inactive and Sfp PPTase inh inactive.
`Cc1n[nH]c(=O)n1-c1ccc(C(C)(C)C)cc1` gave G9a inh inactive, JMJD2A Tudor inactive[11.4 µM], HP1b chromo inh inactive, BAZ2B block inactive and Sfp PPTase inh inactive.
COCCN1C(=O)c2oc3ccccc3c(=O)c2C1c1ccc(C(=O)OC)cc1 (configuration not stated) was read as G9a inh inactive, JMJD2A Tudor inactive, HP1b chromo inh inactive, BAZ2B block inactive, L3MBTL1 inh inactive and Sfp PPTase inh inactive.
`Clc1cccc(CN2CCCCCC2)c1` gave G9a inh 11µM, JMJD2A Tudor 40µM, HP1b chromo inh inactive, BAZ2B block inconclusive, L3MBTL1 inh inactive and Sfp PPTase inh inactive.
`Cc1ccc(S(=O)(=O)n2ccc3c(OCCOCCNCc4ccc(F)cc4)cccc32)cc1` gave G9a inh inconclusive, JMJD2A Tudor inactive, HP1b chromo inh inactive, BAZ2B block inactive and Sfp PPTase inh 71µM.
`CN1CCc2cccc3c2C1Cc1ccc(O)c(O)c1-3` (configuration not stated) gave G9a inh 1.9µM!, JMJD2A Tudor 40µM, HP1b chromo inh inconclusive, BAZ2B block inconclusive and Sfp PPTase inh 56µM!.
COc1cccc(-c2cncnc2NCCc2c[nH]c3ccc(OC)cc23)c1 was read as G9a inh inactive[0.501 µM] and Sfp PPTase inh inconclusive.
Screening COc1ccc(N=Nc2nc3ccc(Br)cc3n2C)cc1 returned G9a inh 6.3µM, JMJD2A Tudor inconclusive, HP1b chromo inh inconclusive, BAZ2B block 63µM, L3MBTL1 inh inactive and Sfp PPTase inh inactive.
CS(=O)(=O)/C(C#N)=C\c1cnc(S(=O)(=O)c2ccccc2)s1 was read as G9a inh 1µM, BAZ2B block 50.1µM and Sfp PPTase inh 3.55µM.
Screening COc1c(C)cccc1C(=O)Nc1ccc(Cl)c(-c2nc3cc(C)ccc3o2)c1 returned G9a inh inactive, JMJD2A Tudor inactive, HP1b chromo inh inactive and BAZ2B block inactive.
